# Screens from PubChem BioAssay.
# An excerpt weighted towards active compounds, which were near 3% of everything screened.
# L929 necroptosis – inhibitors of zVAD-triggered necroptosis, primary screen, L929 cells. L929 zVAD necroptosis rescue, ATP luminescence, 24 h; with zVAD 60 µM. viability rescue, % at 10 µM. actives 0.38% (n = 220,000). AID 1377, 2008;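 active = activation, scaled between plate controls, above about 75%, limit read from the data; inactive = activation under that limit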;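 note: 0% = zVAD with DMSO and 100% = DMSO alone without zVAD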
# 14-3-3 Bad inh – inhibitors of 14-3-3 zeta/Bad binding, primary screen, biochemical, TR-FRET, bovine 14-3-3 zeta; TR-FRET 14-3-3zeta/Dy647-pBad peptide displacement, 1 h; AID 781, 2007; actives 0.71% (n = 220,000); inhibition, % at 21.7 µM; 14-3-3 protein zeta/delta (Bos taurus), P63103;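 active = inhibition above about 70%, limit read from the data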;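 note: 0% = full 14-3-3 plus peptide FRET controls and 100% = background without 14-3-3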
# TNF necrop inh – inhibitors of TNF-alpha triggered necroptosis, primary screen, cell-based, Jurkat FADD-/-, single concentration; Jurkat FADD-/- TNF necroptosis rescue, ATP luminescence, 24 h; 0 = TNF only, 100 = no-TNF cells; activation (protection from cell death), % at 10 µM; AID 463075, 2010; actives 0.068% (n = 220,000);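 active = activation, meaning protection from cell death, of at least 50% relative to plate controls; inactive = activation below 50%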;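 note: necroptosis triggered by 40 ng/mL TNF-alpha added together with compound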
# m-calpain inh – inhibitors of pig calpain II, primary screen, biochemical, fluorogenic peptide substrate, 1536-well | AID 1236, 2008 | purified calpain II, 30 min | actives 0.37% (n = 220,000) | inhibition, % at 16 µM;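 active = inhibition above about 50%, limit read from the data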
# Efa HMGR inh – inhibitors of E. faecalis class II HMGR, primary screen, biochemical, Enterococcus faecalis; purified E. faecalis HMGR, NADPH absorbance 340 nm kinetic; actives 0.41% (n = 190,000); inhibition, % at 10 µM;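 active = inhibition above a set limit, the median over all tested compounds plus 3 SD, cut at about 9.5% in these data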;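 note: enzyme runs in reverse so mevalonate oxidation gives rising NADPH absorbance; 0% = complete reaction with DMSO and 100% = background rate lacking mevalonate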
# ROMK mod – ROMK potassium channel modulators, primary screen, cell-based, thallium flux, MLSMR library. actives 2% (n = 130,000). ATP-sensitive inward rectifier potassium channel 1 (Homo sapiens), P48048. Tet-inducible ROMK, thallium flux fluorescence; actives lie on both sides. AID 1918, 2009. B-score at 10 µM;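 active = signal ratio slope over the read window, or its plate-corrected B-score, at least 3 SD from the plate mean, either direction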;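 note: B-score of the F/F0 ratio slope over 7 to 12 s after thallium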
# Target sequence (P48048 whole entry, looked up): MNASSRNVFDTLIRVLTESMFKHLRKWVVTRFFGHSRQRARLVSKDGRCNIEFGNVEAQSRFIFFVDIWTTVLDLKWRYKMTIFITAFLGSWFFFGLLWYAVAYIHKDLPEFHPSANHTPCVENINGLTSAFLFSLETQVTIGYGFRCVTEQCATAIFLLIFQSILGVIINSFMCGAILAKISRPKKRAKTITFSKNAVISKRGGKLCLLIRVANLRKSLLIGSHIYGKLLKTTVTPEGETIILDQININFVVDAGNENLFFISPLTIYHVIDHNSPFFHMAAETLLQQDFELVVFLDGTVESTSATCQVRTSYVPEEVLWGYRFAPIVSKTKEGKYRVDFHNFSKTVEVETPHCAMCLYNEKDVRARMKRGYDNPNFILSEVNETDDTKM
# * = called active by the depositor; · = no result given; [ ] = remark or other dose.
SMILES,L929 necroptosis,14-3-3 Bad inh,TNF necrop inh,m-calpain inh,Efa HMGR inh,ROMK mod
COc1ccc(-c2cc3ccccc3n2CC(O)Cn2nc(C)cc2C)cc1 (centres undefined),0,-9,1,-61,-4,·
CC(=O)N1c2c(cc(Br)cc2S(=O)(=O)N2CCN(c3ccccn3)CC2)CC1C (centres undefined),0,88*,-3,-3,-1,-1.9
COc1ccccc1N1CCN(C(C)C(=O)Nc2ccc(S(=O)(=O)N3CCOCC3)cc2)CC1 (centres undefined),0,-12,0,-24,-8,0.82
CCOc1ncccc1C(=O)Nc1ccc(F)c(Cl)c1,13,-1,0,18,-8,-1.3
COCCNCC(=O)Nc1ccccc1Sc1ccccc1,1,29,-1,10,-3,·
Cc1cc(=O)[nH]c(N/N=C/C(C)c2ccccc2)n1 (centres undefined),0,-8,0,1,·,·
C#CCn1c(=NC(=O)c2cc(Cl)sc2Cl)sc2cc(S(N)(=O)=O)ccc21,-1,76*,0,-18,0,-0.91
COC(=O)c1ccc2c(=O)n(C3CCCCC3)c(SCC#N)nc2c1,2,74*,1,8,-1,·
CC(=O)OCc1c(C(F)(F)F)nn(C)c1SCc1ccc(Cl)cc1,0,141*[fluorescence artefact?],1,29,0,0.33
CC(C)N(Cc1nc(-c2ccccc2)no1)C(=O)CCCN1C(=O)c2ccccc2C1=O,-1,10,0,64*,-1,·
CON/C=N/C(=S)Nc1ncc(C(F)(F)F)cc1Cl,0,-9,-1,12,-2,5.4*
Cc1c(C(=O)O)cccc1-c1ccc(C=O)o1,0,-22,1,-6,4,1.9
COCC(=O)N1CCN(c2cccc(C(F)(F)F)c2)CC1,-1,6,1,9,-5,·
CCN(c1ccccc1)S(=O)(=O)c1ccc(Cl)c(NC(=O)CN(C)C2CCN(C)CC2)c1,-1,90*,-4,9,·,-1.1
C/C(=N\NC(=S)Nc1c(C)cccc1C)c1cc2ccccc2o1,·,-8,-8,11,-1,-0.014
CC1(C)CC(=O)c2sc(NS(C)(=O)=O)nc2C1,0,71*,-1,-37,2,0.68
O=C(COC(=O)c1ccc(Cl)c(S(=O)(=O)N2CCCCC2)c1)NCC1CCCO1 (centres undefined),0,8,-1,24,-2,0.03
O=C(CSc1nc2ccccc2o1)Nc1nccs1,1,-6,1,-13,1,0.46
O=C(CNCC1CCCO1)Nc1ccccc1N1CCCCCC1 (centres undefined),0,82*,0,3,0,·
O/N=C/c1cc(Br)cc(Br)c1OCc1ccccc1,1,8,-2,43,-2,0.85
O=C(O)c1ccccc1N/N=C/c1cc(Br)cc(Br)c1O,1,32,0,24,·,·
c1ccc(CN(Cc2cccs2)C(c2cccs2)c2nnnn2C2CCCC2)cc1 (centres undefined),-1,87*,-1,20,1,·
Cc1cc(Br)ccc1NCc1ccccn1,0,76*,-8,-7,1,·
CCn1c(COc2ccc(Cl)cc2)nnc1SCc1ccc(C#N)cc1,0,7,2,-3,-5,-1.5
COCCNC(=O)CCc1nnc(C2(c3ccc(Cl)cc3)CCC2)o1,1,2,-1,-5,13*,-0.024
CCCCC(C(=O)OCC)C(N)Cc1ccc(F)cc1 (centres undefined),-1,4,2,2,-1,-1.5
CC(=O)N1CCN(c2ccccc2NC(=O)COc2ccc(Br)cc2)CC1,0,0,3,-7,13*,·
OC(c1ccccc1)c1nc2ccccc2s1 (centres undefined),6,3,50*,-13,1,-0.7
CC12COC3(C(=O)Nc4ccc(F)cc4)CC1CCC32C (centres undefined),2,-5,2,9,1,·
